Experimental data as given in PubChem BioAssay (EPA / NIEHS).
Results filed as inconclusive are left out. A structure can be active in one record and inactive in another. Activity calls are given as the source filed them. Rule for the calls: active = hit-call score of the fitted dose curve at least 0.9, where 1 is the maximum; inconclusive = response in the unintended direction; inactive = score below 0.9.

Key:
[1] = target: bovine Estrogen Receptor (ER), ESR1 (gene 407238) (UniProt P49884); assay: NVS_NR_bER: NovaScreen (NVS) Nuclear Receptor Binding Assay for bovine Estrogen Receptor (ER) (AID 2283345);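 note: actives lower the bound radioligand count which means they displace the ER ligand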
Summary of the method: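 Displacement of a radioligand from estrogen receptor in bovine uterine membrane preparations; scintillation signal taken at 18 hours, DMSO as baseline. Single-concentration duplicates (25 uM) preceded concentration-response follow-up of actives.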

[2] = target: Estrogen receptor (Homo sapiens) (UniProt P03372); assay: OT_ER_ERaERa_1440: Odyssey Thera (OT) 24-hour HEK293T Protein-Complementation Assay for Estrogen Receptor-alpha/-alpha Homodimer (AID 2283349);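 note: hits raise fluorescence above DMSO for agonists and antagonists alike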
Summary of the method: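 Cells (HEK293T) carrying the fragment-tagged ERα LBD (aa 310-547) pair are treated with chemical for 24 hours. Nuclear and/or cytoplasmic fluorescence is then quantified on a laser scanning cytometer. Activity is scored as signal gain against DMSO.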

[3] = target: Estrogen receptor (Homo sapiens) (UniProt P03372); assay: OT_ER_ERaERa_0480: Odyssey Thera (OT) 8-hour HEK293T Protein-Complementation Assay for Estrogen Receptor-alpha/-alpha Homodimer (AID 2283351);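 note: rise in fluorescence from reassembled reporter fragments on ERα LBD homodimer in nucleus or whole cell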
Summary of the method: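 HEK293T cells stably expressing a PCA pair of ER alpha LBD (residues 310-547) were dosed for 8 hours. The gain in fluorescence intensity, nuclear for agonists and whole-cell for antagonists, was measured by laser scanning cytometry against DMSO vehicle.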

[4] = target: Estrogen receptor (Homo sapiens) (UniProt P03372); assay: NVS_NR_hER: NovaScreen (NVS) Nuclear Receptor Binding Assay for human Estrogen Receptor (ER) (AID 2283348)
Summary of the method: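 MCF7-derived receptor extract, radiolabelled ligand, competitive displacement. Read: scintillation counts at 18 h. DMSO = negative control/baseline. Primary 25 uM duplicate; follow-up concentration–response.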

Chain of bovine Estrogen Receptor (ER), ESR1 (gene 407238) (P49884 whole entry, looked up): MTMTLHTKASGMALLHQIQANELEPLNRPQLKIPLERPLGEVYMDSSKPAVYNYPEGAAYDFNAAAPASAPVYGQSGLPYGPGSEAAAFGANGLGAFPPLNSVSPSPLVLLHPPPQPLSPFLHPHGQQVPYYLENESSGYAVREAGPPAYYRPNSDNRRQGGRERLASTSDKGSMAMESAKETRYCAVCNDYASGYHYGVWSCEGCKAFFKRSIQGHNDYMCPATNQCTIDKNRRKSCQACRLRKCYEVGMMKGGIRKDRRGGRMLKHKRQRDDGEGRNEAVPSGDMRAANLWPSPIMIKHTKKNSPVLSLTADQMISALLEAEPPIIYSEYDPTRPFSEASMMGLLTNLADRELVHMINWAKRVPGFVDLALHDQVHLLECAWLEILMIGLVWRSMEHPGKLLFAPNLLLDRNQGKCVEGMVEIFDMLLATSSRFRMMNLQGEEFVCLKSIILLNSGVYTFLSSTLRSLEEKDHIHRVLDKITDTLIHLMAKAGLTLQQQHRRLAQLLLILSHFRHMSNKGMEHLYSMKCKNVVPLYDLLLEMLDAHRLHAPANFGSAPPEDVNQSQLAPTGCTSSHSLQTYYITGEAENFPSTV
Chain of Estrogen receptor (Homo sapiens) (P03372 whole entry, looked up, the tested form may be a part): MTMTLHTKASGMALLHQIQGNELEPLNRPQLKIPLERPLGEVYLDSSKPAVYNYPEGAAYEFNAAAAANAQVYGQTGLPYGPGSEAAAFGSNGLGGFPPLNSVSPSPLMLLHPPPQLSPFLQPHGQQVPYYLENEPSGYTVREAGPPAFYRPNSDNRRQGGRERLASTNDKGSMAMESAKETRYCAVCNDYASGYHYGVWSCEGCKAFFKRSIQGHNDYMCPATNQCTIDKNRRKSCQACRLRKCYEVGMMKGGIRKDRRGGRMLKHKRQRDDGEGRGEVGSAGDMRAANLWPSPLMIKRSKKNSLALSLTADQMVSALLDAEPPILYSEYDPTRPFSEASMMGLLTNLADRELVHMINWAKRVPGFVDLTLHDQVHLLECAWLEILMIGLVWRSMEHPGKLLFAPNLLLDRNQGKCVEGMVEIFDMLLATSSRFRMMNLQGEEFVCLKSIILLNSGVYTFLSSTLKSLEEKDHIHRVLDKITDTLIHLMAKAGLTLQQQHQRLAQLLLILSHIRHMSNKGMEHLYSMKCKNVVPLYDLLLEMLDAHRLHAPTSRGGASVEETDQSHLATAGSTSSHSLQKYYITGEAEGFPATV

CN(C)c1ccc(N=Nc2ccccc2C(=O)O)cc1
outcome [1]: inactive | outcome [2]: inactive | outcome [3]: inactive

Oc1ccc(Cl)cc1Cc1cc(Cl)ccc1O
outcome [1]: inactive | AC50 [4]: 25 µM (active) | AC50 [2]: 11.9 µM (active) | outcome [3]: inactive

CC(=O)OC(C)C
outcome [1]: inactive | outcome [4]: inactive | outcome [2]: inactive | outcome [3]: inactive

CC(C)(C)C(=O)CCc1ccc(Cl)cc1
outcome [4]: inactive

OC1CCCCCCCCCCC1
outcome [1]: inactive | outcome [2]: inactive | outcome [3]: inactive

C=C1C2CCC(C2)C1(C)C (configuration not stated)
outcome [2]: inactive | outcome [3]: inactive

O=C(O)c1ccccc1Nc1cccc(C(F)(F)F)c1
outcome [4]: inactive

CC1=NN(c2cc(S(=O)(=O)O)ccc2Cl)C(=O)C1N=Nc1ccccc1 (configuration not stated)
outcome [2]: inactive | outcome [3]: inactive

[Cl][In]([Cl])[Cl]
outcome [1]: inactive | AC50 [4]: 25 µM (active) | outcome [4]: inactive

CCOC(=O)CC
outcome [2]: inactive

CCCCOCCOC(=O)COc1nc(Cl)c(Cl)cc1Cl
outcome [2]: inactive | outcome [3]: inactive

CC(=O)[C@H]1[C@H](C#N)C[C@H]2[C@@H]3CC=C4C[C@@H](O)CC[C@]4(C)[C@H]3CC[C@@]21C
outcome [1]: inactive | outcome [4]: inactive | outcome [2]: inactive | outcome [3]: inactive

CCCc1ccc(OC)cc1
outcome [2]: inactive | outcome [3]: inactive

O=C(c1ccccc1)C1CCC1
outcome [2]: inactive | outcome [3]: inactive

CC(C)(C)c1ccc(OC(=O)c2ccccc2O)cc1
AC50 [2]: 14.5 µM (active) | outcome [3]: inactive

O=C1C(N(CO)C(=O)NCO)N(CO)C(=O)N1CO (configuration not stated)
outcome [2]: inactive | outcome [3]: inactive

CC(C)(C)c1ccc(N)cc1
outcome [2]: inactive | outcome [3]: inactive

c1c[nH]cn1
outcome [2]: inactive | outcome [3]: inactive

NC(=O)c1ccccc1O
outcome [2]: inactive | outcome [3]: inactive

CCCCCCCOC(=O)CCC
outcome [2]: inactive | outcome [3]: inactive

O=C1CCCC1
outcome [2]: inactive | outcome [3]: inactive

C=C[Si](C)(C)O[Si](C)(C)C=C
outcome [2]: inactive | outcome [3]: inactive

C1CN(SSN2CCOCC2)CCO1
outcome [2]: inactive | outcome [3]: inactive

Cc1cc(C)c(C(=O)O)c(C)c1
outcome [2]: inactive | outcome [3]: inactive

O=C(C=Cc1ccccc1)OCc1ccccc1
outcome [2]: inactive | outcome [3]: inactive

CCCCCCCC/C=C\CCCCCCCC(=O)O
outcome [2]: inactive | outcome [3]: inactive

CC(C)c1ccc2cc(C(C)C)ccc2c1
outcome [2]: inactive | outcome [3]: inactive

c1ccc2c(c1)ccc1cc3c(ccc4ccccc43)cc12
outcome [2]: inactive | outcome [3]: inactive

Cc1ccc(C(C)c2ccc(C)c(C)c2)cc1C
AC50 [2]: 84.6 µM (active) | AC50 [3]: 70.3 µM (active)

CCOC(=O)Cc1cccc2ccccc12
outcome [2]: inactive | outcome [3]: inactive

Cc1cc(C)c(C)cc1C
outcome [2]: inactive | outcome [3]: inactive

CCCCC/C=C\CCC=O
outcome [2]: inactive | outcome [3]: inactive

CO[Si](OC)(OC)c1ccccc1
outcome [2]: inactive | outcome [3]: inactive

Cn1c([N+](=O)[O-])cnc1COC(N)=O
outcome [2]: inactive | outcome [3]: inactive

CNC(=S)NN
outcome [2]: inactive | outcome [3]: inactive

CC(C)=CCC[C@H](C)CCO
outcome [2]: inactive | outcome [3]: inactive

CCCCCCCCCCOS(=O)(=O)O
outcome [2]: inactive | outcome [3]: inactive

C=CC(=O)NC(C)(C)CS(=O)(=O)O
outcome [2]: inactive | outcome [3]: inactive

COC(=O)c1c(C)cc(O)c(C)c1O
outcome [2]: inactive | outcome [3]: inactive

CCCCC(CC)CCC(CC(C)C)OS(=O)(=O)O (configuration not stated)
outcome [2]: inactive | outcome [3]: inactive

CCCCCc1ccc(Cl)cc1
outcome [2]: inactive | outcome [3]: inactive

CCCCCCCCO[C@@H]1O[C@H](CO)[C@@H](O)[C@H](O)[C@H]1O
outcome [2]: inactive | outcome [3]: inactive

CC(C)(C)c1ccc(-c2ccc(C(C)(C)C)cc2)cc1
outcome [2]: inactive | outcome [3]: inactive

CCCCCCCC/C=C\CCCCCCCC(=O)OCCO
outcome [2]: inactive | outcome [3]: inactive

CCN(CCC#N)c1ccc(N=Nc2c(Cl)cc([N+](=O)[O-])cc2Cl)cc1
outcome [2]: inactive | outcome [3]: inactive

NC(=O)N=NC(N)=O
outcome [2]: inactive | outcome [3]: inactive

CCCCCCC1(C)CCC(=O)O1 (configuration not stated)
outcome [2]: inactive | outcome [3]: inactive

CC=C1CC2C=CC1C2 (configuration not stated)
outcome [2]: inactive | outcome [3]: inactive
